In PubChem BioAssay (NCATS) one finds Potency data, which are given here for 40 compounds.

Inconclusive results are not listed. A call without a number means that no potency is given here. The source made the active and inactive calls. The call rests on the fitted dose curve; in most records, active means well fitted inhibition curve with a large enough effect; inconclusive means small, poorly fitted or top-dose-only effect; inactive means flat fitted curve, though single readings scatter.
Potency means the concentration at half of the fitted maximal effect.

This experiment deals with DNA repair nuclease/redox regulator APEX1 (Homo sapiens) (UniProt P27695). Put plainly: qHTS Validation Assay for Inhibitors of the Human Apurinic/apyrimidinic Endonuclease 1 (APE1) (AID 1705). As to conditions: purified APE1 endonuclease activity, fluorescence, titration; series mostly up to 57.1 µM. The text has this: Assay Provider: David M. Wilson, III, National Institute on Aging, NIH
Chain of DNA repair nuclease/redox regulator APEX1 (Homo sapiens) (P27695 whole entry, looked up): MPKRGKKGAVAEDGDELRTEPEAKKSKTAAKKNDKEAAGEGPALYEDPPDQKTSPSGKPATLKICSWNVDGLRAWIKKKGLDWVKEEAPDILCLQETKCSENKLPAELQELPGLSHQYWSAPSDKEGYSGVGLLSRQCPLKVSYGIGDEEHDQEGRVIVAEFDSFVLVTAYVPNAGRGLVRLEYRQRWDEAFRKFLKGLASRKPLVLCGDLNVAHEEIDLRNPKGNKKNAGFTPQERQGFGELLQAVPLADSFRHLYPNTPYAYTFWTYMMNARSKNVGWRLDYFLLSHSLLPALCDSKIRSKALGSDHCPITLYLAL
Screening Center PI: Austin, C.P.
Screening Center: NIH Chemical Genomics Center [NCGC]
The apurinic/apyrimidinic endonuclease APE1 is the primary mammalian enzyme responsible for the removal of abasic (or AP) sites in DNA and functions centrally in the base excision DNA repair (BER) pathway. […] Thus, targeting APE1 could improve the efficacy of current treatment paradigms by promoting selective sensitization or protection of diseased and normal cells, respectively.
Inhibition of APE1 activity was screened by utilizing double-stranded short substrate containing tetrahydrofuran (THF) abasic site labeled with rhodamine-type fluorophore (TAMRA) at the 5'-end and with non-fluorescent Black Hole Quencher-2 (BHQ-2) at the opposing 3'-end. An increase in the fluorescence intensity due to incision of the abasic site by APE1 was used to measure the enzyme activity.
1. Substrate: 50 nM final concentration of TAMRA/BHQ-2 substrate dispensed throughout the plate.
2. Enzyme: […] nM APE1 final concentration in columns 1, 2, 5-48. Column 1 is neutral (100% activity)
3. Control: Pintool transfer of control inhibitor NSC-13755 to column 2 of all assay plates. Two-fold, 16 pt dilution in duplicate to produce final concentrations in the […] uM - […] nM range.
3. Buffer columns in columns 3 and 4 were used as negative control (no enzyme).
Three uL of enzyme were dispensed to 1536-well Greiner black solid bottom plates. Compounds (23 nL) were transferred via Kalypsys pintool. The plates were incubated for 15 min at room temperature, and then 1 uL of substrate solution was added to start the reaction. The plates were immediately transferred into ViewLux High-throughput CCD imager (Perkin-Elmer) in order to measure the reaction progress in kinetic mode (three reads every 60 seconds) using 525 nm excitation and 598 nm emission fluorescence protocol. The fluorescence intensity difference between the third and the first time points was used to compute reaction progress.
For the compound `COC(=O)Nc1nc2ccc(C(=O)c3cccs3)cc2[nH]1`, the Potency result is “inactive”.
In the case of `CS(=O)(=O)Nc1ccc([N+](=O)[O-])cc1Oc1ccccc1`, the Potency is 39.8 µM (active).
For `CN(C)c1nc(N(C)C)nc(N(C)C)n1`, the Potency result was “inactive”.
Regarding `Clc1ccc2c(c1)C(N1CCNCC1)=Nc1ccccc1O2`, the Potency result is “inactive”.
In the case of `COc1cc2nc(N3CCN(C(=O)C4COc5ccccc5O4)CC3)nc(N)c2cc1OC` (stereo not given), the Potency result is “inactive”.
`COc1ccc2c(c1)c(CC(=O)O)c(C)n2C(=O)c1ccc(Cl)cc1`: the Potency result was “inactive”.
The entry for `CCCNCC(O)COc1ccccc1C(=O)CCc1ccccc1` (stereo not given) is “inactive”; for `Cc1cn([C@H]2C=C[C@@H](CO)O2)c(=O)[nH]c1=O` it is “inactive”.
The entry for `CCC1(C)CC(=O)NC1=O` (stereo not given) is “inactive”; for `O=C(CCCN1CCC(O)(c2ccc(Cl)cc2)CC1)c1ccc(F)cc1` it is “inactive”.
Regarding `CN1CCC(=C2c3ccccc3CC(=O)c3sccc32)CC1`, the Potency result is “inactive”.
With `COc1cc2nc(N3CCN(C(=O)c4ccco4)CC3)nc(N)c2cc1OC`, the Potency entry is “inactive”.
For the compound `C[C@](N)(Cc1ccc(O)c(O)c1)C(=O)O`, the Potency is 7.94 µM (active).
For `O=C1N(c2ccccc2)c2ccccc2C1(Cc1ccncc1)Cc1ccncc1`, the Potency result was “inactive”.
The entry for `Nc1nc2c(ncn2COC(CO)CO)c(=O)[nH]1` is “inactive”; for `Cc1ccccc1N1C(=O)c2cc(S(N)(=O)=O)c(Cl)cc2NC1C` (stereo not given) it is “inactive”; for `Cc1ccc(C(=O)Nc2ccc(S(=O)(=O)O)c3cc(S(=O)(=O)O)cc(S(=O)(=O)O)c23)cc1NC(=O)c1cccc(NC(=O)Nc2cccc(C(=O)Nc3cc(C(=O)Nc4ccc(S(=O)(=O)O)c5cc(S(=O)(=O)O)cc(S(=O)(=O)O)c45)ccc3C)c2)c1` it is 8.91 µM (active).
As for `O=C(C1CCCCC1)N1CC(=O)N2CCc3ccccc3C2C1` (stereo not given), the Potency entry was “inactive”.
Regarding `CC(CCc1ccc(O)cc1)NCCc1ccc(O)c(O)c1` (stereo not given), the Potency entry is “inactive”.
As for `COc1ccc(C2CNC(=O)C2)cc1OC1CCCC1` (stereo not given), the Potency result was “inactive”.
`N[C@@H](Cc1c[nH]c2ccc(O)cc12)C(=O)O`: the Potency entry is “inactive”.
As for `CN1C(C(=O)Nc2ccccn2)=C(O)c2ccccc2S1(=O)=O`, the Potency entry is “inactive”.
`CCOC(=O)Nc1ccc(NCc2ccc(F)cc2)nc1N`: the Potency entry is “inactive”.
With `COc1ccc(CCN(C)CCCC(C#N)(c2ccc(OC)c(OC)c2)C(C)C)cc1OC` (stereo not given), the Potency entry is “inactive”.
`CC(C)(Oc1ccc(C2CC2(Cl)Cl)cc1)C(=O)O` (stereo not given): the Potency result is “inactive”.
On to `CC(COc1ccccc1)N(CCCl)Cc1ccccc1` (stereo not given), for which the Potency result is “inactive”.
Consider `CN(C)C(=O)C(CCN1CCC(O)(c2ccc(Cl)cc2)CC1)(c1ccccc1)c1ccccc1`, for which the Potency result is “inactive”.
Consider `O=C(c1ccc(F)cc1)C1CCN(CCn2c(=O)[nH]c3ccccc3c2=O)CC1`, for which the Potency result is “inactive”.
Regarding `COc1ccccc1OCC(O)CN1CCN(CC(=O)Nc2c(C)cccc2C)CC1` (stereo not given), the Potency result is “inactive”.
In the case of `CCc1cccc2c3c([nH]c12)C(CC)(CC(=O)O)OCC3` (stereo not given), the Potency result was “inactive”.
For the compound `Nc1nnc(-c2cccc(Cl)c2Cl)c(N)n1`, the Potency result was “inactive”.
For the compound `Cn1c(=O)c2[nH]cnc2n(C)c1=O`, the Potency result is “inactive”.
The entry for `CCOC(=O)c1ncn2c1CN(C)C(=O)c1cc(F)ccc1-2` is “inactive”; for `Cn1c(=O)c2c(ncn2C)n(C)c1=O` it is “inactive”; for `Clc1ccc(C(c2ccccc2Cl)C(Cl)Cl)cc1` (stereo not given) it is “inactive”.
For `CN1C2CCC1CC(OC(=O)C(CO)c1ccccc1)C2` (stereo not given), the Potency result was “inactive”.
Regarding `CC(C)NCC(O)COc1ccc(CCOCC2CC2)cc1` (stereo not given), the Potency entry is “inactive”.
As to `O=c1c(-c2ccc(O)cc2)coc2cc(O)cc(O)c12`, the Potency entry was “inactive”.
The entry for `O=C(Nc1ccc([N+](=O)[O-])cc1Cl)c1cc(Cl)ccc1O` is “inactive”; for `CC(C(=O)O)c1cccc(C(=O)c2ccccc2)c1` (stereo not given) it is “inactive”.
